# The supplement of paper PMC3334620
# Whole data set: some 33,000 sequences, median “E-score (-0.5 to 0.5)” near -0.021, cut for the highest 2% near 0.32. The list comes from a sample in which the highest values are over-represented; it also holds similar and randomly drawn sequences.
# Molecular target: T1, Zap1 (UniProt P47043)
# T1 sequence: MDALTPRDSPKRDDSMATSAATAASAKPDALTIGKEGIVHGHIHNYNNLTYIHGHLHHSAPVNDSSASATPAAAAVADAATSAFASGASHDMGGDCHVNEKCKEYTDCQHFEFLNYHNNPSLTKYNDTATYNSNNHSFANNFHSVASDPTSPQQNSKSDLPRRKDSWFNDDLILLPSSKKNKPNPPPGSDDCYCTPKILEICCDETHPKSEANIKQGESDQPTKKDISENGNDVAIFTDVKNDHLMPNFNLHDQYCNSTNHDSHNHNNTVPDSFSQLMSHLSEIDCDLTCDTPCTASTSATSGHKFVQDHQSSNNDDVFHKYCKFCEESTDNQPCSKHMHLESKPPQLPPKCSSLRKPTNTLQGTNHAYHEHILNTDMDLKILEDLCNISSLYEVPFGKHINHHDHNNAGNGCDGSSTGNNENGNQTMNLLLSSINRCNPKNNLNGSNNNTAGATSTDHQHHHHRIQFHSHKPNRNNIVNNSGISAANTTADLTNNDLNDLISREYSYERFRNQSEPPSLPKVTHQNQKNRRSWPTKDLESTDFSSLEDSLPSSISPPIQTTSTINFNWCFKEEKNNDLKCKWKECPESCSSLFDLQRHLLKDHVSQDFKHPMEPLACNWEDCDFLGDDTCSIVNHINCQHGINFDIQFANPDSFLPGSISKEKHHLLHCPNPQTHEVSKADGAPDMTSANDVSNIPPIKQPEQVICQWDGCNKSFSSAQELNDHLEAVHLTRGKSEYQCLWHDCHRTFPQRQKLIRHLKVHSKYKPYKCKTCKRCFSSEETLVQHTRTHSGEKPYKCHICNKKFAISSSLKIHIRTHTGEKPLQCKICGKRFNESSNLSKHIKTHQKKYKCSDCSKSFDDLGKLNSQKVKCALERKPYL
# Test: PBM E-score (8-mer binding enrichment) (E-score (-0.5 to 0.5)); higher = stronger / more preferred TF binding
# Details: protein concentration: 200 nM; construct: GST-full length
# Method: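 Universal 'all 10-mer' protein binding microarrays (Agilent AMADID 015681) probed with GST-tagged S. cerevisiae TFs (full-length or DBD) made by in vitro transcription/translation (PURExpress), about 100-200 nM. Bound TF was detected with fluorescent anti-GST. Each ungapped 8-mer (which stands for itself and its reverse complement) is scored by the PBM enrichment score (E-score), a modified Wilcoxon-Mann-Whitney statistic from -0.5 to +0.5, computed with the Universal PBM Analysis Suite. Scale: above 0.35 generally sequence-specific binding.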
row,Sequence,PBM E-score
1,ACTATGGC,-0.0314
2,CCAATGCA,-0.0366
3,ACTACCTC,0.356
4,AGCCTGTG,-0.29
5,CTGAGGTA,0.275
6,CCAGGTAC,0.17
7,CAAGGTCG,0.263
8,AAGGTTCC,0.317
9,CCTCCCAG,-0.291
10,AAACTTCA,0.00932
11,ACAACCAT,0.322
12,GAAGTGGC,-0.106
13,GGTTAAAA,0.385
14,CCCCCACC,-0.378
15,GGTAACGA,0.294
16,GTGGTAAC,0.36
17,CCACCCAA,-0.0177
18,AAAGGGAA,-0.0936
19,TCTAACCA,0.231
20,CTTTTAAC,0.0885
21,CATAGAGC,-0.238
22,ACCCTACT,0.329
23,GCTATCGA,-0.0297
24,AAACTTAT,0.19
25,GATAAACC,0.21

row,Sequence,PBM E-score
1,ATGACCGA,0.0244
2,CCCTGCGG,0.292
3,GGTGTAAC,0.262
4,AAATGGAG,-0.132
5,AAAAGGGC,0.149
6,GCGTCGCC,-0.162
7,AGGTCAAG,0.277
8,ACCCTCAG,0.325
9,CGATAACC,0.46
10,ACAACCCA,0.286
11,CGTTACGA,0.121
12,CATATGGA,-0.057
13,GACGCGAA,-0.12
14,GCCTTACC,0.0234
15,ATCGAACG,-0.183
16,CGCTATAG,-0.238
17,ACCCCATG,0.255
18,ACCCTACC,0.364
19,GGGTTTAA,0.242
20,CCCTTTTA,0.0826
21,CAAAAACC,0.302
22,CAAGTGCG,-0.0607
23,AATAACAG,0.118
24,AAAGGTTC,0.293
25,AAAGGTAT,0.293

row,Sequence,PBM E-score
1,AAGGTCGT,0.334
2,ATTGCCTG,-0.0833
3,TGTGTTAA,0.0894
4,GTGAGTCA,-0.0169
5,GACCCTGA,0.304
6,AGTGACCC,0.347
7,CGTAGTTC,-0.125
8,AGAGGTCA,0.41
9,TACCTACA,0.137
10,TATGACCA,0.288
11,GAGAGCAA,-0.227
12,CACCTATA,0.0311
13,GGGGTTCA,0.0745
14,TACCCGCA,0.364
15,TACCGGTA,0.355
16,GTGACCCA,0.389
17,AGCTAAAC,-0.144
18,CCAAAAAC,0.256
19,GGGGGTAA,-0.0883
20,CAGCCCAC,-0.113
21,CTCAGGCA,-0.158
22,AAACCGGA,0.00487
23,CCACTTTC,-0.101
24,CACCATGA,0.00417
25,AAATAACG,0.042

row,Sequence,PBM E-score
1,GGTTATTA,0.438
2,CATAGCTA,-0.113
3,AGCGTCTA,-0.214
4,TTATCAAA,0.2
5,AGTAACTA,0.219
6,AAGCTTTC,0.0356
7,ACCATTAA,0.348
8,GCCCTGTA,-0.0104
9,GTGACCAC,0.344
10,ACCCCTCA,0.267
11,CGACGAAC,-0.0937
12,ATGAGGAC,-0.0846
13,AGGCCACT,-0.13
14,ATAACCAT,0.457
15,CTTTAACA,0.123
16,CCCCTAAG,0.158
17,CTGGTTTC,0.124
18,AAAGGACA,0.177
19,ACGAGAGT,-0.197
20,AACCCGCA,0.314
21,GCAACCCA,0.294
22,GACCTAGC,-0.0032
23,TAGGTTAA,0.319
24,ACTGGCTA,-0.0583
25,AAATGGCT,0.00044

row,Sequence,PBM E-score
1,GTCCCTAA,0.109
2,ATTTTGAC,0.203
3,TAGTGCCA,-0.18
4,CCAGGGCA,-0.123
5,GCAATGCC,-0.104
6,ATGTAACG,0.0833
7,CCCCTACG,-0.117
8,CAGGTCAC,0.195
9,TATACATA,0.106
10,AGCCTAAG,-0.216
11,CCCCGCGC,-0.138
12,AACCCATT,0.276
13,ACAGGGTA,0.366
14,TGCCCTAA,-0.171
15,ACAAGGGC,-0.137
16,CCCCTTCA,-0.105
17,AACCATAA,0.41
18,AGGATTAA,-0.0423
19,GGCAACCC,0.358
20,AGAACCCG,0.223
21,ATGAGCAA,-0.0417
22,ATTGGCGG,-0.0834
23,AGGGTCAG,0.24
24,ATGGTCAA,0.245
25,AAAGGGTC,0.363

row,Sequence,PBM E-score
1,AGGAACCC,0.104
2,CCGGGTGA,0.218
3,CGGCTGAC,-0.193
4,AGGTCATA,0.347
5,CGCACAAC,0.122
6,AAGGGTGA,0.293
7,CCCAAAGG,0.23
8,GGTAGACA,-0.0227
9,ACGGTAAT,0.139
10,CCCCTAGG,0.16
11,TACCCCCA,0.054
12,ACCCTAAG,0.457
13,AGAGTCAG,-0.145
14,AATAACGC,-0.0593
15,TCCCTAAA,-0.0128
16,CGTGATGA,-0.0344
17,CACTACCG,0.129
18,GACTGTGA,-0.0753
19,CGAGGGTC,0.245
20,GTTCAAAA,0.0198
21,AACGTTGC,-0.161
22,ACCTCAAG,0.251
23,GCCTACTA,-0.0183
24,AACCCAAA,0.35
25,ACACTCGT,-0.0522

row,Sequence,PBM E-score
1,ATTTAGCA,0.0848
2,AAGGTTGA,0.149
3,ACCCCTTC,0.234
4,AAGTTGTA,0.112
5,ATTGGTTG,0.186
6,CCGTGACG,-0.0247
7,GGCGACAC,-0.0969
8,CCTCGAGG,0.331
9,TCCCTACA,-0.0805
10,ACCTTAAC,0.358
11,AACTAATA,0.314
12,ATGGGTAC,0.328
13,AAGATAGC,-0.144
14,ACCTTGAG,0.354
15,CGTTAGTA,0.0365
16,ATTAACAC,0.172
17,AAGGTTCT,0.327
18,AAATGAAA,0.23
19,GGAGGCAA,-0.188
20,GGGGGTAC,0.186
21,ACGTAGGA,-0.12
22,GGGTACTA,0.335
23,ACCTGTTG,0.265
24,AATCAGTA,-0.0224
